Targets with a hit are over-represented here; the source holds about 7,900 in all. About 0.6% of all pairs of compound and target were hits.
How the values were obtained:
Assay in all cases: log2 fold change, soluble protein after heating vs DMSO (PISA); higher = thermal stabilisation; K562 cells, 10 uM, 30 min; active = over 0.2 and 3.5 SD of the protein, either way, in both replicates (recomputed)
[1] = molecular target: ZEB2 (UniProt O60315)
Summary of the method: (§1)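 Thermal stability values are relative to control samples and come from duplicates. They are expressed as log2 fold changes. For measurement, K562 cells (2×10^6 cells/mL) received 10 μM compound for 30 min, and aliquots were heated for 3 min over 48°C-58°C, pooled, and extracted at 4°C in PBS with 0.5% NP-40. Soluble protein, the supernatant after 21,000xg for 90 min, was quantified by TMTpro 16plex LC-MS/MS with equalised channel sums.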

[2] = molecular target: ZER1 (UniProt Q7Z7L7)
Summary of the method: as §1

[3] = molecular target: ZFAND5 (UniProt O76080)
Summary of the method: as §1

[4] = molecular target: ZFAND6 (UniProt Q6FIF0)
Summary of the method: as §1

[5] = molecular target: ZFP91 (UniProt Q96JP5)
Summary of the method: as §1

[6] = molecular target: ZFPL1 (UniProt O95159)
Summary of the method: as §1

[7] = molecular target: ZMAT2 (UniProt Q96NC0)
Summary of the method: as §1

[8] = molecular target: ZMYM1 (UniProt Q5SVZ6)
Summary of the method: as §1

[9] = molecular target: ZMYM3 (UniProt Q14202)
Summary of the method: as §1

[10] = molecular target: ZNF143 (UniProt P52747)
Summary of the method: as §1

Measured: log2 fold change

Chain of ZER1 (Q7Z7L7 whole entry, looked up): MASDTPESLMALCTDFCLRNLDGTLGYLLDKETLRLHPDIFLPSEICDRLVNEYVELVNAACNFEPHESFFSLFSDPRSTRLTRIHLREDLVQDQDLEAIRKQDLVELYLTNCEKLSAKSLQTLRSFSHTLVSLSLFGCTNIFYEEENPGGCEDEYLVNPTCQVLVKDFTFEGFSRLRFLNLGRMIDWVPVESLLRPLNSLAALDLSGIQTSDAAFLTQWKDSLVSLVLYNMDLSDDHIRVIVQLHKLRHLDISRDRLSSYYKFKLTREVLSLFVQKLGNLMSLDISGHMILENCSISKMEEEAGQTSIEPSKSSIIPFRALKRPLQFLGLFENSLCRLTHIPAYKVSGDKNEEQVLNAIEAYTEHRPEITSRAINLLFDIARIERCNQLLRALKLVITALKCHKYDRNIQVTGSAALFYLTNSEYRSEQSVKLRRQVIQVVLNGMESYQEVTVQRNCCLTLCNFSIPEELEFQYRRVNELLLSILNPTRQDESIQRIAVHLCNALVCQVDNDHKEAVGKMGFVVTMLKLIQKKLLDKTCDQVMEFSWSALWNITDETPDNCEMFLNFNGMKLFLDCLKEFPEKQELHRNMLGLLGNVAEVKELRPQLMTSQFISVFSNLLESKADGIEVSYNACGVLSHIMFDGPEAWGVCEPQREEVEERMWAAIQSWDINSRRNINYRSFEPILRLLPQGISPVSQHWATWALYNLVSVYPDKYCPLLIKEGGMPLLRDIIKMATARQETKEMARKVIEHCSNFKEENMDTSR
Chain of ZEB2 (O60315 whole entry, looked up): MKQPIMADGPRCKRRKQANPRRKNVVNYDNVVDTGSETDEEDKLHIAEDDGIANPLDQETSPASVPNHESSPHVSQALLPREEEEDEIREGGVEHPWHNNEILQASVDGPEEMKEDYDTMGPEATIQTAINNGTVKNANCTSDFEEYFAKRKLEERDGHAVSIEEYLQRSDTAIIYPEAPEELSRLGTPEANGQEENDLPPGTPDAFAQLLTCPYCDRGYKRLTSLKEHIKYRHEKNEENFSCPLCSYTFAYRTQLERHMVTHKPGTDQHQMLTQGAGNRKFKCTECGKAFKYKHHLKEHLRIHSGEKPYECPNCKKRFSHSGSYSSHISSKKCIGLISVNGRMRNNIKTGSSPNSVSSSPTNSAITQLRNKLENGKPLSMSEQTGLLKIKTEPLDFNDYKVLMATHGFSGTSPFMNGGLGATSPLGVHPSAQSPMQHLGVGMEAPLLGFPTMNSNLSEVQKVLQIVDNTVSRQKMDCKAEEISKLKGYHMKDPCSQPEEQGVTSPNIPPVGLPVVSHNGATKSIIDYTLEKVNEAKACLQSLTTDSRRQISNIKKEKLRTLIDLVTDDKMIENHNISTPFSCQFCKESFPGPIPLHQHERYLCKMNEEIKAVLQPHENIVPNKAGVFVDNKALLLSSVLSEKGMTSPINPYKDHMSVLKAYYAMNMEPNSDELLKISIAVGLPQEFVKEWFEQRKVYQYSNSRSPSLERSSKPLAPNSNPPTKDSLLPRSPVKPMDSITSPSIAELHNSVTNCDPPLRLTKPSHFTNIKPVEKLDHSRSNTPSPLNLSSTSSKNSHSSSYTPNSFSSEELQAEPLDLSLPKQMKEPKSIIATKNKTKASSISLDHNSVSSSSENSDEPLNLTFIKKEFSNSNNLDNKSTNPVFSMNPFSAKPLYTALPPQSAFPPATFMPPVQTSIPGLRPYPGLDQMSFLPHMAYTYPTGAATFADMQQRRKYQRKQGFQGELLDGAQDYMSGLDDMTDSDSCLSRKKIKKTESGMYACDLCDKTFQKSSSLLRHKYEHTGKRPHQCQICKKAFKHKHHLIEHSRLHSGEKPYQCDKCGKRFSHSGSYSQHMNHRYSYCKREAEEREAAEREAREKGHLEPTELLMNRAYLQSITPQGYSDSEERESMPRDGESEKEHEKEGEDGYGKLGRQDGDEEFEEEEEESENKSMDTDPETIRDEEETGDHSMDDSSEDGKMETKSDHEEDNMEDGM
Chain of ZFP91 (Q96JP5 whole entry, looked up): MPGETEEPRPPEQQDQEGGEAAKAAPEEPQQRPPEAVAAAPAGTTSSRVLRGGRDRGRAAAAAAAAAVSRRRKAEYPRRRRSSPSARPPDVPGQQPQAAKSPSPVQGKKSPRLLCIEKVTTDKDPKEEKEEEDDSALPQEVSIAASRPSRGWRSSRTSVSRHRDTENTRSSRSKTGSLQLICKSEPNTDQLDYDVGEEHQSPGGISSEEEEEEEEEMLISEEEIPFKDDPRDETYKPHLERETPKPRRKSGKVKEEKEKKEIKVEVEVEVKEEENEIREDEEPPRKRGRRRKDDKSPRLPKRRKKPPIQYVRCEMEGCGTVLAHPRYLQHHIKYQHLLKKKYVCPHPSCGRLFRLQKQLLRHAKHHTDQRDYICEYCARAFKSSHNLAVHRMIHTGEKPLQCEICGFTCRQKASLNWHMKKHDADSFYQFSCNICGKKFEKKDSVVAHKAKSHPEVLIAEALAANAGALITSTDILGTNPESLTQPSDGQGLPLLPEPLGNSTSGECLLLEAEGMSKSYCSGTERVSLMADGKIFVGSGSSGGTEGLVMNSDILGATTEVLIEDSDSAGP
Chain of ZFAND5 (O76080 whole entry, looked up): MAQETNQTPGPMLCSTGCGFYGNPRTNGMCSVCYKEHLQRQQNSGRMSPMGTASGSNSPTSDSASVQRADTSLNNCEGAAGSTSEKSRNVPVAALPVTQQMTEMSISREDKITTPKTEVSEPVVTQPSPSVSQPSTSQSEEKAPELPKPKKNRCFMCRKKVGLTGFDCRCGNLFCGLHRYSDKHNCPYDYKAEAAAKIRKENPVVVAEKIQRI
Chain of ZNF143 (P52747 whole entry, looked up): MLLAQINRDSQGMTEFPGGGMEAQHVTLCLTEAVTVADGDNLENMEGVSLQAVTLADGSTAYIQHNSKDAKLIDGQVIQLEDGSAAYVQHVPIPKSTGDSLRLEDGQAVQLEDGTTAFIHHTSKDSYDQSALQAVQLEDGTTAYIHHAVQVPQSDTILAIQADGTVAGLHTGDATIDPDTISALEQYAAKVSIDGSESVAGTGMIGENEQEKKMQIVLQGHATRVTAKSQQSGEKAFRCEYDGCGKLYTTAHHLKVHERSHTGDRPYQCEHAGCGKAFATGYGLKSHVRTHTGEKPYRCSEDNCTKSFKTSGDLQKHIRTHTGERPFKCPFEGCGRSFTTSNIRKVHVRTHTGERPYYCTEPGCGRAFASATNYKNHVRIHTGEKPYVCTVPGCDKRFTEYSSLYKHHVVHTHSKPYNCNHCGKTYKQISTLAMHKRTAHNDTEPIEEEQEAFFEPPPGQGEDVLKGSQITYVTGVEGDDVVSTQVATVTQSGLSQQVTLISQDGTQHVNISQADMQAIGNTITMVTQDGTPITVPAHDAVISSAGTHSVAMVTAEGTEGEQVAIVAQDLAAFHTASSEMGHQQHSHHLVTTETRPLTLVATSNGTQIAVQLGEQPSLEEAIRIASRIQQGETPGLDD
Chain of ZFPL1 (O95159 whole entry, looked up): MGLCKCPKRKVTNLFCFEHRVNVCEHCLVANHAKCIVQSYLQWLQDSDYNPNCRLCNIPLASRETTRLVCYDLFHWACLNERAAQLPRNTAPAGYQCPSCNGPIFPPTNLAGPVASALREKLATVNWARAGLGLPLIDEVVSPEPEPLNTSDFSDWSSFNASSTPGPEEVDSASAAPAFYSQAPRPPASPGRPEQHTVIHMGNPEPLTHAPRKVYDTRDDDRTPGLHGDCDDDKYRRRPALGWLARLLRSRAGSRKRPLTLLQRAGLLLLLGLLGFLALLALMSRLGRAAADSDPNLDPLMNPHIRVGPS
Chain of ZMAT2 (Q96NC0 whole entry, looked up): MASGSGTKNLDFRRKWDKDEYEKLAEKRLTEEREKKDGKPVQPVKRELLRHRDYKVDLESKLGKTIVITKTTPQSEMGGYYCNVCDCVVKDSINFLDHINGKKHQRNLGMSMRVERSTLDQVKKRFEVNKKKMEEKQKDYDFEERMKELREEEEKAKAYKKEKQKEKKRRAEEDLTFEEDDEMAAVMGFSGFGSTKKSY
Chain of ZMYM1 (Q5SVZ6 whole entry, looked up): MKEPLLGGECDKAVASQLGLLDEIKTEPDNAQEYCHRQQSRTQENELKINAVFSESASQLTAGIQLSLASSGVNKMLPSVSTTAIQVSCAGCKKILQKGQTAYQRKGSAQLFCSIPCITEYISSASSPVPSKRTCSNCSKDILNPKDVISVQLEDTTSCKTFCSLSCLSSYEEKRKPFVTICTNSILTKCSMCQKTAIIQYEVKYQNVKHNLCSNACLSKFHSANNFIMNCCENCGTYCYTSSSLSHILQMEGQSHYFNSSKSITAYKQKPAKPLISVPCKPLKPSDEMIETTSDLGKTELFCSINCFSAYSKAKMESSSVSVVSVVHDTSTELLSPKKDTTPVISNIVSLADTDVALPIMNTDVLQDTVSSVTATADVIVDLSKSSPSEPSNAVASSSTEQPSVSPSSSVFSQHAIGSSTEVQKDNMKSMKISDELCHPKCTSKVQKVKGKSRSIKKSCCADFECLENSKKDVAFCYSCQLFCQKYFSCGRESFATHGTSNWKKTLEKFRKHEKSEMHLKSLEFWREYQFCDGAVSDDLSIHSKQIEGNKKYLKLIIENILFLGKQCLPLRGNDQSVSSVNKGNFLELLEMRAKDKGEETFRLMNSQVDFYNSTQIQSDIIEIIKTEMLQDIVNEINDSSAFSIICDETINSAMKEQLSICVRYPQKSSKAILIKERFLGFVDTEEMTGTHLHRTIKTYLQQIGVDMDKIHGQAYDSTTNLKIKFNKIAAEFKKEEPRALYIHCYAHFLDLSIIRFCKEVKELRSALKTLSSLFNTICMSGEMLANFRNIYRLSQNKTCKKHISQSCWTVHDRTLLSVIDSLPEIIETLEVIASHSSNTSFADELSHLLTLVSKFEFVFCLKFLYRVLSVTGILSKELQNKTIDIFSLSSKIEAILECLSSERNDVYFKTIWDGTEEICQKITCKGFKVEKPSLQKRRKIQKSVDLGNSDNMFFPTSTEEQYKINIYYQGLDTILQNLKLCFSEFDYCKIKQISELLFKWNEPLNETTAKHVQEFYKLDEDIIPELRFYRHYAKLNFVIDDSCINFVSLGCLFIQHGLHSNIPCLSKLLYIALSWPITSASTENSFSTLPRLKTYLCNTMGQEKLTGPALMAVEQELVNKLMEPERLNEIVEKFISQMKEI

CCCS(=O)(=O)Nc1ccc(F)c(C(=O)c2c[nH]c3ncc(Cl)cc23)c1F
inactive: [1] 0.123 | [2] -0.001 | [3] -0.058 | [4] 0.002 | [5] -0.041 | [6] 0.006 | [7] -0.008 | [8] -0.006 | [9] 0.016 | [10] 0.063

O=C1NC(=O)/C(=C\c2ccc3nccnc3c2)S1
inactive: [1] -0.177 | [2] 0.031 | [3] -0.017 | [4] 0.007 | [5] 0.051 | [6] 0.021 | [7] -0.015 | [8] 0.005 | [9] 0.079 | [10] 0.045

NC1(Cc2ccc(Cl)cc2)CCN(c2ncnc3[nH]ccc23)CC1
inactive: [1] -0.149 | [2] 0.043 | [3] 0.119 | [4] 0.038 | [5] -0.042 | [6] 0.071 | [7] 0.058 | [8] 0.052 | [9] 0.117 | [10] 0.085

Cc1nc(Nc2ncc(C(=O)Nc3c(C)cccc3Cl)s2)cc(N2CCN(CCO)CC2)n1 [dasatinib]
inactive: [1] -0.226 | [2] -0.033 | [3] 0.082 | [4] 0.03 | [5] 0.009 | [6] 0.04 | [7] 0.042 | [8] -0.045 | [9] 0.047 | [10] -0.007

O=C(Nc1nc2ccccc2n1CCN1CCOCC1)c1cccc([N+](=O)[O-])c1 [IRAK-1-4 Inhibitor I]
inactive: [1] 0.02 | [2] 0.025 | [3] 0.057 | [4] 0.032 | [5] -0.134 | [6] 0.021 | [7] 0.11 | [8] 0.006 | [9] 0.057 | [10] 0.108

Cc1ccc(NC(=O)c2cccc(C(C)(C)C#N)c2)cc1Nc1ccc2ncn(C)c(=O)c2c1
inactive: [1] -0.027 | [2] -0.041 | [3] -0.064 | [4] 0.069 | [5] 0.017 | [6] 0.061 | [7] 0.209 | [8] -0.071 | [9] -0.092 | [10] -0.023

CC[C@H](C)[C@H](NC(=O)[C@H]([C@@H](C)CC)N(C)C(C)=O)C(=O)N[C@H](C(=O)N[C@@H](CC(C)C)C(=O)[C@@]1(C)CO1)[C@@H](C)O [epoxomicin]
active: [3] 0.345
inactive: [1] -0.026 | [2] 0.048 | [4] 0.051 | [5] -0.045 | [6] 0.134 | [7] 0.103 | [8] -0.05 | [9] -0.033 | [10] 0.026

CC[C@H](C)n1cc(C)c2c(C(=O)NCc3c(C)cc(C)[nH]c3=O)cc(-c3ccc(N4CCNCC4)nc3)cc21
inactive: [1] 0.173 | [2] 0.064 | [3] -0.045 | [4] -0.05 | [5] 0.04 | [6] -0.013 | [7] -0.073 | [8] -0.016 | [9] 0.055 | [10] 0.068

O=C(Nc1cccc(Nc2ncc(Br)c(NCCc3cnc[nH]3)n2)c1)N1CCCC1
inactive: [1] -0.106 | [2] -0.015 | [3] 0.01 | [4] -0.058 | [5] 0.004 | [6] -0.047 | [7] 0.017 | [8] -0.136 | [9] -0.042 | [10] -0.058

Cc1cccc(-c2[nH]c(C(C)(C)C)nc2-c2ccc3nccnc3c2)n1
inactive: [1] 0.031 | [2] -0.248 | [3] 0.007 | [4] -0.088 | [5] -0.069 | [6] 0.032 | [7] 0.088 | [8] 0.042 | [9] -0.038 | [10] 0.021

Cc1ncc(-c2ccnc(Nc3ccc(S(C)(=O)=O)cc3)n2)n1C(C)C
inactive: [1] -0.05 | [2] 0.058 | [3] -0.099 | [4] -0.031 | [5] -0.035 | [6] -0.01 | [7] -0.027 | [8] -0.033 | [9] -0.009 | [10] 0.074

Cc1ccc(-n2nc(C(C)(C)C)cc2NC(=O)Nc2ccc(OCCN3CCOCC3)c3ccccc23)cc1 [doramapimod]
inactive: [1] 0.032 | [2] -0.163 | [3] 0.106 | [4] 0.017 | [5] 0.109 | [6] -0.098 | [7] -0.024 | [8] 0.003 | [9] -0.009 | [10] 0.01

CCCCN(Cc1ccc(C(=O)NO)cc1)C(=O)Nc1ccccc1 [Nexturastat A]
inactive: [1] 0.047 | [2] 0.012 | [4] 0.027 | [5] 0.079 | [6] -0.064 | [7] -0.011 | [8] 0.059 | [9] 0.07 | [10] 0.19
active: [3] 0.371

Cc1ccc2c(=O)c3ccccc3n(CCCN)c2c1C
active: [1] -0.476 | [5] -0.432
inactive: [2] -0.017 | [3] -0.095 | [4] 0 | [6] 0.079 | [7] -0.04 | [8] 0.024 | [9] -0.058 | [10] -0.043

Cc1cccc(CC(=O)N2CCc3c2ccc(-c2cn(C)c4ncnc(N)c24)c3F)n1
inactive: [2] 0.369 | [3] -0.032 | [4] -0.014 | [5] -0.037 | [6] -0.041 | [7] -0.037 | [8] -0.036 | [9] -0.121 | [10] 0.027

Cc1cc(Nc2cc(CN3CCOCC3)c3nc(C)c(Cc4ccc(Cl)cc4F)n3n2)n[nH]1 [gandotinib]
inactive: [2] -0.269 | [3] 0.066 | [4] -0.004 | [5] 0.214 | [6] 0.011 | [7] -0.014 | [8] 0.305 | [9] 0.051 | [10] 0.025

c1cc(OCCN2CCCCC2)cc(-c2n[nH]c3ccc(-c4nnc[nH]4)cc23)c1
inactive: [2] 0.023 | [3] -0.063 | [4] -0.006 | [5] -0.161 | [6] 0.008 | [7] 0.035 | [8] -0.229 | [9] 0.029 | [10] -0.06

Oc1cc(-c2nc(-c3ccccc3)[nH]c2-c2ccncc2)ccc1Cl
inactive: [1] -0.053 | [2] 0.012 | [3] -0.024 | [4] -0.006 | [5] -0.06 | [6] -0.119 | [7] -0.042 | [8] -0.101 | [9] -0.033 | [10] 0.093

CN1CCC(CNc2ccc3ncc(-c4cccc(OC(F)(F)F)c4)n3n2)CC1
inactive: [2] -0.172 | [3] -0.068 | [4] -0.037 | [5] 0.171 | [6] -0.085 | [7] 0.008 | [8] 0.086 | [9] 0.035 | [10] -0.109

CC[C@@H]1C(=O)N(C)c2cnc(Nc3ccc(C(=O)NC4CCN(C)CC4)cc3OC)nc2N1C1CCCC1
inactive: [2] -0.032 | [3] 0.052 | [4] 0.058 | [5] 0.104 | [6] -0.027 | [7] 0.017 | [8] 0.202 | [9] 0.015 | [10] -0.018

CNCc1ccc(-c2[nH]c3cc(F)cc4c3c2CCNC4=O)cc1 [rucaparib]
active: [4] -0.241
inactive: [2] -0.271 | [3] -0.012 | [5] 0.113 | [6] 0.021 | [7] -0.206 | [8] 0.331 | [9] 0.049 | [10] -0.008

O=C1c2ccccc2-c2n[nH]c3cccc1c23
inactive: [2] -0.009 | [3] -0.055 | [4] -0.055 | [5] -0.004 | [6] -0.055 | [7] 0.018 | [8] 0.001 | [9] -0.093 | [10] -0.077

Cn1cc(-c2ccc3c(c2)CCN3C(=O)Cc2cccc(C(F)(F)F)c2)c2c(N)ncnc21
inactive: [2] -0.021 | [3] -0.02 | [4] 0.067 | [5] -0.161 | [6] 0.049 | [7] -0.023 | [8] 0.07 | [9] 0.053 | [10] -0.129

CCn1cc(-c2ccnc3[nH]c(-c4cccc(CN(C)C)c4)cc23)c(-c2ccc(NC(=O)N(C)C)cc2)n1
inactive: [2] -0.16 | [3] -0.017 | [4] -0.009 | [5] 0.07 | [6] 0.032 | [7] 0.022 | [8] 0.141 | [9] 0.018 | [10] -0.102

O=C1NC(=O)C(c2cnc3ccccn23)=C1c1cn2c3c(cc(F)cc13)CN(C(=O)N1CCCCC1)CC2
inactive: [1] 0.116 | [2] -0.198 | [3] -0.157 | [4] -0.013 | [5] 0.073 | [6] -0.003 | [7] 0.012 | [8] 0.045 | [9] 0.003 | [10] -0.042

COC(=O)N[C@@H](C)CNc1nccc(-c2cn(C(C)C)nc2-c2cc(Cl)cc(NS(C)(=O)=O)c2F)n1 [encorafenib]
inactive: [2] 0.01 | [3] -0.047 | [4] -0.019 | [5] 0.038 | [6] -0.026 | [7] 0.106 | [8] 0.082 | [9] -0.032 | [10] 0.014

From the supplement of paper PMC10849652
